Measurements reported in PubChem BioAssay (Tox21).
Inconclusive results are not listed. A number with no mark means an inactive call. Calls follow the shape of the full dose curve.

What follows are compounds tested against Peroxisome proliferator-activated receptor gamma (Homo sapiens) (UniProt P37231) (assay: qHTS assay to identify small molecule antagonists of the peroxisome proliferator-activated receptor gamma (PPARg) signaling pathway (AID 743191; also: nearly all actives have a fitted effect of over 30% in size)). Conditions: HEK293H PPARg-UAS-bla, beta-lactamase ratio, antagonist, 17 h; series mostly up to 62.6 µM; ratio activity, negative = inhibition: at the top concentration.
Chain of Peroxisome proliferator-activated receptor gamma (Homo sapiens) (P37231 whole entry, looked up): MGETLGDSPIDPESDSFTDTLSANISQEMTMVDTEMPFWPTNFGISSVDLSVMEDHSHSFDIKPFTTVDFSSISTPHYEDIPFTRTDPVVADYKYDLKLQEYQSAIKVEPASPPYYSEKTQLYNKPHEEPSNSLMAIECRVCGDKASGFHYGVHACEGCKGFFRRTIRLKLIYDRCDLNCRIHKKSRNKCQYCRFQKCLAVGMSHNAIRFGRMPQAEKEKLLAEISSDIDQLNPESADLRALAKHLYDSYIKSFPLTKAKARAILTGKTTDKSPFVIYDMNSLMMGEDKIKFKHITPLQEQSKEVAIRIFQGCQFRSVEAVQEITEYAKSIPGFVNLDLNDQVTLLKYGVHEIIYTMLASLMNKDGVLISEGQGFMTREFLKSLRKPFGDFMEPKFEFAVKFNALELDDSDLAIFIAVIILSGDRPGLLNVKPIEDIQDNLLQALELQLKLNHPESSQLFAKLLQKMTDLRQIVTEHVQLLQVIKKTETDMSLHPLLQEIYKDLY
Source text: U.S. Tox21 Program National Center for Advancing Translational Sciences [NCATS] NIH Chemical Genomics Center [NCGC] U.S. Environmental Protection Agency [EPA] National Institutes of Environmental Health Sciences [NIEHS] National Toxicology Program [NTP] U.S. Food and Drug Administration [FDA] Tox21 Assay Overview: The peroxisome proliferator-activated receptors (PPARs) are lipid-activated transcription factors of the nuclear receptor superfamily with three distinct subtypes namely PPAR alpha, PPAR delta (also called PPAR beta) and PPAR gamma (PPARg). All these subtypes heterodimerize with Retinoid X receptor (RXR) and these heterodimers regulate transcription of various genes. PPAR-gamma receptor (glitazone receptor) is involved in the regulation of glucose and lipid metabolism. To identify the compounds that inhibit PPAR-gamma signaling, GeneBLAzer PPAR gamma UAS-bla HEK293H cell line (Invitrogen, Carlsbad, CA, USA) containing a beta-lactamase reporter gene under control of an Upstream Activator Sequence (UAS) was used to screen the Tox21 compound library.
Tox21 Assay Protocol Summary: PPARg-bla cells were dispensed at 3000 cells/6uL/well in 1536-well black wall/clear bottom plates using a Multidrop Combi (Thermo Fisher Scientific, Waltham, MA) dispenser. After the assay plates were incubated at 37C and 5% CO2 for 5 h, 23 nL of compounds dissolved in DMSO, positive controls or DMSO only was transferred to the assay plate by a Pintool station (Kalypsys, San Diego, CA). The assay plates were incubated at 37C for 17 h. After 1 uL of LiveBLAzerTM B/G FRET substrate was added using a Bioraptr Flying Reagent Dispenser (FRD) workstation (Beckman Coulter, Indianapolis, IN, USA), the plates were incubated at room temperature for 1 h, and fluorescence intensity was measured by an Envision plate reader (PerkinElmer, Shelton, CT).
% is scaled to controls: 0 for no effect and ±100 for the full control effect.

| SMILES | ratio activity, negative = inhibition |
| --- | --- |
| CN1C(=O)COc2c(C(=O)NC3CN4CCC3CC4)cc(Cl)cc21 (stereo not given) | -0.841% |
| CC(Cl)(Cl)Cl | -0.611% |
| CCN(CC)CCOC(=O)C(O)(c1ccccc1)c1ccccc1 | 2.27% |
| Cn1c(CCCC(=O)O)nc2cc(N(CCCl)CCCl)ccc21 | 0.834% |
| CCNP(=S)(OC)O/C(C)=C/C(=O)OC(C)C (stereo not given) | -9.86% |
| C#CCOC(=O)/C=C(C)/C=C/CC(C)CCCC(C)C (stereo not given) | 11.5% |
| CCN(CCO)CCn1c(Cc2ccccc2)nc2c1c(=O)n(C)c(=O)n2C | 2.25% |
| CCC1(c2ccccc2)C(=O)N(COC)C(=O)N(COC)C1=O | 8.98% |
| CC[C@@H](CO)NC(=O)[C@@H]1C=C2c3cccc4c3c(cn4C)C[C@H]2N(C)C1 | 10.8% |
| C=CCc1cc(OC)c2c(c1)OCO2 | -0.696% [at 81.1 µM] |
| CCN[C@H](C)Cc1cccc(C(F)(F)F)c1 | -0.727% [at 81.1 µM] |
| O=C(Cl)C(Cl)(Cl)Cl | 5.24% [at 81.1 µM] |
| BrCCc1ccccc1 | 8.1% [at 81.1 µM] |
| C=CCN1CC[C@]23CCCC[C@H]2[C@H]1Cc1ccc(O)cc13 | -7.41% |
| C[C@H]1CCCC(=O)CCC/C=C/c2cc(O)cc(O)c2C(=O)O1 | -23.2% [at 29.1 µM] |
| O=C1CCCCC1Cl (stereo not given) | 0.643% [at 81.1 µM] |
| CCN[C@@H](C)Cc1ccccc1 | 3.69% [at 81.1 µM] |
| CCC(=O)OC1(c2ccccc2)CCN(C)CC1 | 3.16% [at 81.1 µM] |
| CCC1(CC)C(=O)C=CNC1=O | 2.81% |
| C(COCC1CO1)OCC1CO1 (stereo not given) | -2.9% |

| SMILES | ratio activity, negative = inhibition |
| --- | --- |
| CCOC(=O)C(SP(=S)(OC)OC)c1ccccc1 (stereo not given) | 21.1% |
| CCNc1nc(NCC)nc(SC)n1 | 8.74% |
| ClCCCCCCCl | 7.7% |
| Cc1ccc2c(c1)C1CN(C)CCC1N2 (stereo not given) | -5.7% [at 29.1 µM] |
| N=C(N)[Se] | -1.79% [at 81.1 µM] |
| ClCCN1CCCC1 | 6.1% |
| CCOC(=O)N(C)N=O | 6.78% |
| CC(C)(N)Cc1ccccc1Cl | -3.14% |
| C[N+]1(C)CCCCC1 | -7.56% |
| O=C(Cl)c1ccccc1 | -2.18% [at 81.1 µM] |
| N#CN | 15.9% [at 232 µM] |
| S=C=S | -0.0024% |
| CCC(CC)(CNC(=O)CCCO)c1cccc(OC)c1 | -7.19% |
| CCC1(c2cccc(O)c2)CCCCN(C)C1 (stereo not given) | 8.74% |
| CC1=C2[C@H]3OC(=O)[C@@H](C)[C@@H]3CC[C@@]2(C)C=CC1=O | 4.16% |
| [O-][Br+2]([O-])O | 8.88% |
| CC(C)N(Cc1ccccc1)C(=O)C(C)(C)C | 12.6% |
| COP(=O)(OC)O/C(C)=C/C(=O)N(C)C | -4.87% [at 81.1 µM] |
| C=C(C)[C@H]1CN[C@H](C(=O)O)[C@H]1CC(=O)O | 1.77% |
| Cc1ccc(S(=O)(=O)N[C@@H](CCCCN)C(=O)CCl)cc1 | -15.1% |
